What follows are sequences tested on RARg homodimer (NR concentration 270 nM) (assay: PBM binding z-score (relative to random genomic background probes); higher = stronger binding; sequences stand for … in GC…GCGATTGACAGCGTAGAATGAAGG).
Method in brief: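 On custom Agilent 4×180K arrays, double-stranded probes with 34-nt variable regions carried direct-repeat seeds, single-nucleotide variants, half-site ablations or random human genomic background. Ligand-free nuclear receptor dimers were applied for 1 h, and binding was read with antibodies against each partner (one per run). Binding z-scores come from regression-normalized fluorescence, with the random background probes as reference.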
Work on AGTCAAAGTTAACTAGGTAACGTAAGATTCAGCT yielded a PBM binding z-score of 0.566.
TCTTGTAGATCAAGCAGGTTAAGACAGCCTGAGT showed a PBM binding z-score of -0.105.
For GCTAGTTGGTAAGTAAAAGGTCACACACCGGTCG, the PBM binding z-score was 4.06.
CGAACTAGGTCATTGACAGGACAGTGAGTAGTAA showed a PBM binding z-score of 4.12.
For TCTTGTAGATCAATAGAGGTCAAGAAAGTGCGCT, the PBM binding z-score was 3.84.
With ACTAACAGGCCAAGTTTGGGTCACTCAAACAAAG the PBM binding z-score was 2.24.
In the case of TCTATTAGTTGAAGGGCAAACGACGAGTCCGTTT, the PBM binding z-score is reported as 0.64.
GCTAGGTGGTCAGTAAAAGGTCACACACCGGTCG gave a PBM binding z-score of 5.47.
ATCTCTAGGTAACAAGTACAGTGAAAGAGAGGAC showed a PBM binding z-score of 0.824.
ATCTCTAGGTAAAAGCTCAGTGAATCCCGAGGAT was tested, and the PBM binding z-score was 0.135.
TTACCAAGGTGCAGGTCGTTGATCCCTCTGTAGA gave a PBM binding z-score of -0.225.
AGACTGAGGTTATACGTAGATCAGGGAAGAAAGT gave a PBM binding z-score of 1.03.
For CAAACTAGGTCAGAGGTCAAAGTCGAGCCAACCA, the PBM binding z-score was 6.79.
GCGCGGAGGACAAGGTCAGAGCTTTGTCCGTAGA gave a PBM binding z-score of 3.32.
With TCTCGGAGGACACGAAAGGTCAGGGCTCGACATC the PBM binding z-score was 5.69.
In the case of TATGCAGGGTCAAAGGCCAGAGTACGAATGTCGA, the PBM binding z-score is reported as 4.89.
CCTAATGGGCCAAGGTCATTGATCAGTCAAAGCA showed a PBM binding z-score of 3.82.
For AGAACGAGGGCACGCGGAGTTGATAGCAGAGTAG, the PBM binding z-score was 2.41.

From the supplement of paper PMC6555819
